Laboratory results as given in PubChem BioAssay AID778 (Sanford-Burnham Center for Chemical Genomics, 2007).
Screen size: about 96,000 compounds; about 20,000 (21%) were called active.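 The calls were made as follows: active = CYP2C19 inhibition above a set limit at 5 µM in the primary screen (cut at about 50% in these data); inactive = the rest.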 Only a sample is shown.

Target: Cytochrome P450 2C19 (Homo sapiens) (UniProt P33261)
Assay: blockers of cytochrome P450 2C19 activity – biochemical, luminescence, ADME assay, primary screen (AID 778);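 also: plate controls were negative control wells for no effect and 2.5 mM tranylcypromine positive control for full effect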
Details: CYP2C19 Supersomes, luciferin-H EGE luminescence, 30 min; at 5 µM; hits give high values

Sequence of Cytochrome P450 2C19 (Homo sapiens) (P33261 whole entry, looked up): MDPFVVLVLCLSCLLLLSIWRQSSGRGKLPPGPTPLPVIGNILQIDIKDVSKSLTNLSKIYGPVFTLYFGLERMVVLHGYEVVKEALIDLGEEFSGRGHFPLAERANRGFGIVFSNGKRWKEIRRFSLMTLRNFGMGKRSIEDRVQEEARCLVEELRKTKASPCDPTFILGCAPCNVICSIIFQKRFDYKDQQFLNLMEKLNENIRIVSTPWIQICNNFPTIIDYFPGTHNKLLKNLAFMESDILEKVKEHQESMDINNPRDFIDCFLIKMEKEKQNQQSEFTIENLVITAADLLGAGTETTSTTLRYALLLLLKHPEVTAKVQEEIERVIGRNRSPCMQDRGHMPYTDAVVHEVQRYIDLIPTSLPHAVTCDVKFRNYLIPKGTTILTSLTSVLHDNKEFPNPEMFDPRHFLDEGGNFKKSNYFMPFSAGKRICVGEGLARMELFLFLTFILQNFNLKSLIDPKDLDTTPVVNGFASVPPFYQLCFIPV

inhibition, active:
Cc1ccc(C)c(N2C(=O)CS/C2=N\NC(=O)c2ccccc2Cl)c1 63.7%
O=C(C1CCN(S(=O)(=O)Cc2ccccc2)CC1)N1CCCc2ccccc21 61.9%
CSCC[C@H](NC(=O)NCCc1ccc(F)cc1)C(=O)O 72.3%
CC1(C)SC2c3ccccc3C(=O)N2[C@@H]1C(=O)NCc1ccco1 (stereo partly drawn) 62.8%
COc1ccc(-c2oc(/N=C/N3CCCC3)c(C#N)c2-c2ccc(OC)cc2)cc1 59.3%
COc1cccc(NC(=O)C(C)Oc2ccccc2)c1 (stereo not drawn) 79.9%
CCn1c(SCC(=O)Nc2nccs2)nnc1-c1ccncc1 66.7%
CCOC(=O)C1CCCCN1Cc1ccc(OC)c(OC)c1OC (stereo not drawn) 58.1%
CCC(C)NC(=O)CCCc1ccccc1 (stereo not drawn) 58.1%
Cc1ccccc1CSCC(=O)NC(=O)NC(C)(C)C 56%
COC(=O)c1ccc(Sc2ccc(F)cc2)c(N)c1 94.3%
CC(C)n1c(C(O)c2ccccc2)nc2ccccc21 (stereo not drawn) 67.7%
C=CCn1c(SCC(=O)NCc2ccccc2)nnc1-c1cc(Br)ccc1O 91.6%
Cc1cc(C)c(S(=O)(=O)NCCCN2CCOCC2)cc1Br 53.9%
Cc1cc(=O)oc2cc(OCC3CC(c4ccccc4Cl)=NO3)ccc12 (stereo not drawn) 50.8%
COc1ccc(C)cc1S(=O)(=O)NCCc1ccccc1 54.1%
O=C(Cc1ncc(C(F)(F)F)cc1Cl)Nc1cccc(Br)c1 55.7%
COc1cccc(NC(=O)Cc2ccc(C)cc2)c1 57.1%
CCCn1c(C(O)c2cc(OC)ccc2OC)nc2ccccc21 (stereo not drawn) 74.3%
O=C(Nc1ccccc1N1CCN(C(=O)c2ccccc2)CC1)c1ccc2c(c1)OCO2 67%
O=C(CSc1nnc(-c2cccs2)n1Cc1ccco1)c1ccc2c(c1)OCO2 51%
CCC1=C(C(=O)OC)C(c2cc(OC)ccc2OC)C(C#N)=C(N)O1 (stereo not drawn) 54.8%
CCCn1c(SCC(=O)N2CCc3ccccc32)nnc1-c1ccncc1 83.8%
COc1ccc(Nc2ncc(C(=O)N3CCN(c4ccccc4OC)CC3)c3ccccc23)cc1 51.6%

inhibition, inactive:
Brc1cccc(-c2nnc3n2CCC3)c1 -4.8%
COc1ccc(Cl)cc1C(=O)NCc1cn(C)nc1C 10.4%
CC(=O)c1c(N2CCOCC2)nc(=S)n(Cc2ccccc2)c1C 12.8%
COCCNc1nc(-n2nc(C)cc2C)nc2sc3c(c12)CCCC3 -16.1%
CC(=O)Oc1ccc(C)cc1N1C(=O)c2ccc(C(=O)O)cc2C1=O -15.2%
Cc1ccc(C(=O)OC2=CC(=O)CC(C)(C)C2)cc1 36.6%
CCC(C)N1C(=O)S/C(=C/c2ccc(Sc3nc4ccccc4[nH]3)o2)C1=O (stereo not drawn) 43.3%
COc1ccc(S(=O)(=O)NC2(C(F)(F)F)N=C3SCCN3C2=O)cc1 (stereo not drawn) -1.5%
O=C(CC12CC3CC(CC(C3)C1)C2)Nc1ccc2c(c1)COC2=O 12.8%
O=C(O)C1CCCN(S(=O)(=O)c2cccc3cccnc23)C1 (stereo not drawn) -11.3%
Cc1nn(-c2ccccc2)c(Cl)c1C(=O)Nc1ccccc1 39.2%
COc1ccc(C(=O)N(Cc2ccc(N(C)C)cc2)C2CCS(=O)(=O)C2)cc1 (stereo not drawn) 8.9%
COc1cc(C2C(C(=O)c3ccc(C)o3)=C(O)C(=O)N2CCc2ccccc2)ccc1O (stereo not drawn) -1.7%
O=C(Oc1ccc([N+](=O)[O-])cc1)c1ccc2ccccc2n1 0%
COC(=O)c1sccc1NC(=O)CCC1CCCC1 -0.5%
C=CCSc1nc(Cc2ccc(Cl)cc2)nc2ccccc12 0%
Cc1cc(N/C=C\C(=O)c2ccc(Cl)c(Cl)c2)no1 40.4%
Cc1ccc(CNC(=O)CN2CCN(Cc3ccc(Cl)cc3)C2=O)cc1 15.1%
CCOC(=O)N1CCN(S(=O)(=O)c2cc(Br)cc3c2N(C(=O)C2CC2)CC3)CC1 30.1%
CCOC(=O)c1c(NC(=O)c2cccs2)sc(C)c1C -10.4%
CC12CCC(C(=O)N3CCN(c4ncccn4)CC3)(c3nc4ccccc4nc31)C2(C)C (stereo not drawn) 31.7%
CCCCNC(=O)CSc1nc2ccc(NC(=O)CSc3nnc(COc4ccccc4C)n3C)cc2s1 19.1%
CC(=O)Nc1ccc(N2C(=O)CCC2=O)cc1C 9.8%
Cc1ccc2nc(NC(=O)C3CCN(S(=O)(=O)c4ccc5c(c4)oc(=O)n5C)CC3)sc2c1 6.1%
CCOc1ccc(C(CC(=O)O)NC(=O)COc2ccccc2)cc1 (stereo not drawn) -2.9%
CCC(=O)NC(Nc1cc(C)ccn1)(C(F)(F)F)C(F)(F)F 14.8%
CC(C)NC(=O)NC(=O)COC(=O)c1ccc(NC(=O)CC#N)cc1 0.7%
CSc1ccc(NC(=O)N2CC(C)OC(C)C2)cc1 (stereo not drawn) 14.4%
CC(C)Cc1cc(C(=O)Nc2cc(Br)ccc2O)no1 -2.9%
O=c1oc2cc(O)ccc2cc1-c1ccc(F)cc1 32.1%
O=c1[nH]c(-c2cccs2)nc2ccccc12 1.4%
Cc1noc(NS(=O)(=O)c2ccc(N/C=C/C(=O)c3ccccc3)cc2)c1C -5.7%
CCC1(C)N(O)C(C)(C)C(c2ccc(OC)cc2)=[N+]1[O-] (stereo not drawn) -7.3%
CCCC(=O)C1CCN(Cc2ccccc2)CC1 30.5%
CCOC(=O)N1CCN(C(=O)CSc2nnc(-c3c[nH]c4ccccc34)n2CCOC)CC1 4.5%
C=CC[n+]1c(-c2ccc(C)cc2)csc1NNC(=O)Nc1ccccc1 18%
Cc1noc(C)c1COC(=O)Cn1c(C)nc2ccccc21 17.3%
CCn1c(/C=C/c2ccc([N+](=O)[O-])o2)nc2ccccc2c1=O -3.3%
COc1ccc(NS(=O)(=O)c2ccc(NC(C)=O)cc2)cc1OC 43.3%
CN(CCCNC(=O)CN1C(=O)CC(C)(C)S(=O)(=O)c2ccccc21)C1CCCCC1 9.9%
Cc1ccc(C(c2sc3nc(C)nn3c2O)N2CCN(c3ccc(F)cc3)CC2)cc1 (stereo not drawn) 42.9%
CCOC(=O)Cn1c(=O)oc2cc(S(=O)(=O)N(C)Cc3ccco3)ccc21 14.9%
CC(C)Oc1ccc(Oc2ccc(C(F)(F)F)cn2)cc1 23.2%
CCC(O)CNc1nc(-n2nc(C)cc2C)nc2sc3c(c12)CC(C)(C)OC3 (stereo not drawn) -2.2%
C=C(C)COc1ccc(-c2n[nH]c(C)c2-c2ccccc2)c(O)c1 33.7%
O=C(O)C1CC=CCC1C(=O)NCCc1ccccc1 (stereo not drawn) -8.8%
COc1ccc(/C=C(/NC(=O)c2ccc(C)cc2)c2nc3ccccc3[nH]2)cc1OC 35.6%
CCOC(=O)N1CCN(c2c(NCCCN3CCCC(C)C3)c(=O)c2=O)CC1 (stereo not drawn) 4.3%
CC(=O)N1CCc2cc(S(=O)(=O)Nc3ccccc3N3CCN(C)CC3)ccc21 -2.4%
CSC1=N/C(=C\c2ccc3c(c2)OCO3)C(=O)S1 0.4%
Cc1cccc(N=C2NC(=O)CS2)c1C 7.4%
O=C(Cn1[nH]c(=O)c2ccccc2c1=O)Nc1cccc(-c2nnc3n2CCCCC3)c1 25.7%
CC(=O)c1ccc(Cc2ncc(C(F)(F)F)cc2Cl)s1 16.5%
C=CCNc1ncnc2ccc(Br)cc12 20.7%
Cc1cc(C(=O)COC(=O)c2cccs2)c(C)n1-c1c(C)n(C)n(-c2ccccc2)c1=O -0.8%
CC(c1ccco1)N(C(=O)COc1ccccc1[N+](=O)[O-])c1ccccn1 (stereo not drawn) 40.5%
CC(=O)c1ccc2c(c1)c1ccccc1n2CC(C)C 16.4%
C=CCn1c(CSc2nc3ccccc3s2)nnc1SCC(=O)NCc1ccco1 24.8%
CCCCc1c(O)nc2n(c1=O)CCS2 -19.9%
O=C1c2ccccc2C(=O)N1CCC(c1ccccc1)c1ccco1 (stereo not drawn) 22.9%
CC(C)Cc1ccc(S(=O)(=O)N2CCN(C(=O)c3ccco3)CC2)cc1 28.1%
COc1ccc(/C=C2\CCCC3C2=NN(C(=O)c2scnc2C)C3c2ccc(OC)cc2)cc1 (stereo not drawn) 32.7%
Cc1ccc(S(=O)(=O)Nc2nc3ccccc3nc2N2CCc3ccccc3C2)cc1 40.6%
O=C(CSc1nc(C2CC2)nc2ccccc12)Nc1ccc2c(c1)OCCO2 19.7%
COCCCNC(=O)C1CC(=O)N(CCc2ccccc2)C1 (stereo not drawn) -3.4%
Cc1nn(C)cc1/C=N/NC(=O)c1sc2ccccc2c1Cl 37.3%
COc1ccc(NC(=O)COC(=O)Cn2c(C)nc3ccccc32)cc1OC -0.3%
CSCCC(Nc1nc2ccccc2s1)C(=O)O (stereo not drawn) 12.6%
CSc1nc2ccccc2cc1/C=C(\C#N)c1ccc(Cl)cc1Cl 12.7%
Cc1noc(NS(=O)(=O)c2ccc(N3CC(O)=C(c4ccccc4)C3=N)cc2)c1C -16.7%
CC1(C)CN=C(N2CCN(c3ncnc4sc5c(c34)CCCC5)CC2)S1 32%
Cc1cc(NC(=O)CCC(=O)N(c2ccccc2)C(C(=O)NC2CCCC2)c2ccncc2)no1 (stereo not drawn) 46.5%
CCOc1ccc(NC(=O)c2ccccc2NS(C)(=O)=O)cc1 16.2%
CCCn1nc2cc(C(=O)NCc3ccccc3)ccc2c1OCC 2.2%
